We go through 31 molecules from PubChem BioAssay (Tox21).

The structures appear in SMILES notation. Results filed as inconclusive are left out. Entries that show only a call come without a potency. Values without a mark were called inactive. Activity calls are given as the source filed them. Calls come from the whole dose curve; as a rule, active = well fitted activation curve with a large enough effect in the repeat runs; inconclusive = weak or mixed curves; inactive = flat fitted curve, though single readings scatter.
Potency is the fitted concentration of half-maximal effect.

A short description of this experiment: A CellTox Green Cytotoxicity Assay to monitor cytotoxicity in HepG2 cells - 40 hour (AID 1224879). Note: nearly all actives have a fitted effect of over 40% in size. The note with it: CellTox Green fluorescence; series mostly up to 76.8 µM. The method, boiled down: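 HepG2 cells were seeded together with the CellTox Green dye at 600 cells/well, left 5 h at 37 C/5% CO2, then given compounds in DMSO. Fluorescence from dye bound to dead-cell DNA was read repeatedly over 40 h of treatment at 37 C.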
For the molecule `CNC(=O)N(c1ccccc1)c1ccccc1`, the Potency result is “inactive”.

As for `CC1(C)C(=O)N(Br)C(=O)N1Cl`, the Potency entry was “inactive”.

For the molecule `CC#N`, the Potency result was “inactive”.

Regarding `OC/C(Br)=C(\Br)CO`, the Potency result was “inactive”.

For the molecule `CC1=CC(=O)CC(C)(C)C1(O)/C=C/C(C)=C\C(=O)O` (stereo unspecified), the Potency result is “inactive”.

In the case of `CCCCC(CC)CNCC(CC)CCCC` (stereo unspecified), the Potency result was “inactive”.

As to `CC(=O)OCC(=O)[C@H]1CC[C@H]2[C@@H]3CCC4=CC(=O)CC[C@]4(C)[C@H]3CC[C@]12C`, the Potency entry is “inactive”.

Consider `COC(=O)c1cc(Cl)ccc1NS(=O)(=O)C(F)(F)F`, for which the Potency result is “inactive”.

Regarding `CC(=O)CC(c1ccc([N+](=O)[O-])cc1)c1c(O)c2ccccc2oc1=O` (stereo unspecified), the Potency result was “inactive”.

In the case of `CCOC(=O)c1ccccc1OC`, the Potency entry is “inactive”.

Turning to `c1cnc2c(n1)CCCC2`, the Potency was 38.9 µM (active).

Consider `CO[C@H]1O[C@H](CO)[C@@H](O)[C@H](O)[C@H]1O`, for which the Potency result is “inactive”.

With `O=C(/C=C/c1ccccc1)OCCCc1ccccc1`, the Potency entry was “inactive”.

Regarding `C=CCCCCCCCCCCCCCCCC`, the cytotoxicity increase was -20.6% [at 6.97 µM].

With `NC(=O)N(O)[C@@H]1C=C[C@H](Oc2cccc(Oc3ccc(F)cc3)c2)C1`, the Potency was 38.9 µM (active).

As to `CC1CC(O)CC(C)(C)C1` (stereo unspecified), the Potency entry is “inactive”.

As for `N#C[C@@H]1C[C@@H]2C[C@@H]2N1C(=O)[C@@H](N)C12CC3CC(CC(O)(C3)C1)C2`, the Potency entry is “inactive”.

With `O=Cc1c(Cl)cccc1Cl`, the Potency result was “inactive”.

For the molecule `CC1(C)O[C@@H]2C[C@H]3[C@@H]4CCC5=CC(=O)C=C[C@]5(C)[C@H]4[C@@H](O)C[C@]3(C)[C@]2(C(=O)CO)O1`, the Potency result is “inactive”.

Turning to `CCCCCCCCCCCCCCCCBr`, the cytotoxicity increase is -7.84% [at 15.8 µM].

As to `CCCCCCOC(=O)C(C)C`, the Potency result is “inactive”.

With `COC(=O)c1cc(S(N)(=O)=O)ccc1OC`, the Potency entry is “inactive”.

Consider `C=CC(C)(O)CCCC(C)CCCC(C)CCCC(C)C` (stereo unspecified), for which the Potency entry was “inactive”.

Consider `CN1C(=O)CC(C)(c2ccccc2)C1=O` (stereo unspecified), for which the Potency result is “inactive”.

Regarding `C[C@]12CCC(=O)C=C1C=C[C@@H]1[C@@H]2CC[C@@]2(C)[C@H]1CC[C@@]21CCC(=O)O1`, the Potency entry was “inactive”.

For `Cc1occc1C(=O)Nc1ccc(C(=O)N2CCC(F)(F)/C(=C\C(=O)N3CCC(N4CCCCC4)CC3)c3ccccc32)cc1`, the Potency was 15.3 µM (active).

Regarding `C=CC(=C)CCCC(C)(C)OC(C)=O`, the Potency entry was “inactive”.

As to `O=S1OCCO1`, the Potency result was “inactive”.

Turning to `CC(=O)Nc1ccccc1C`, the Potency result is “inactive”.

In the case of `COc1cc2[nH]c(=O)[nH]c(=O)c2cc1OC`, the Potency entry is “inactive”.

Turning to `N#C/C(=C1/SC[C@@H](c2ccc(Cl)cc2Cl)S1)n1ccnc1`, the Potency entry was “inactive”.
